# High-throughput results (PubChem BioAssay)
# SMARCA2 act: SMARCA2 function activation, primary screen | MG213 cells, MMTV-luciferase reporter, dexamethasone, overnight | activation, % at 9.1 µM | actives 1% (n = 370,000); in the data active = activation above about 7.8%
# hgDAF12 agonist: activates the H. glycines DAF-12 receptor ligand-binding domain; actives 1.8% (n = 370,000); HEK293 GAL4-hgDAF12 UAS-luciferase reporter, agonist luminescence; normalized to butyrate control; activation, % at 6.8 µM;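 active = activation above a cutoff set at the mean of all screened compounds plus 3 SD, cut at about 10% in these data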
# ssDAF12 agonist: activates DAF-12 receptor from parasite S. stercoralis. HEK293 ssDAF-12/GRIP1 lit1-tk-luc reporter, luminescence; % of 3 µM dafachronic acid response. activation, % at 6.8 µM. actives 1% (n = 370,000);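 active = activation above the mean over all tested compounds plus 3 SD, cut at about 0.9% in these data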
# DAX1 inh-1: inhibitors of human orphan nuclear receptor DAX1 (NR0B1) | actives 0.99% (n = 340,000) | inhibition, % at 6.75 µM | HEK293 Gal4-DAX1 luciferase reporter, luminescence | AID 504766;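 active = inhibition above the mean over all tested compounds plus 3 SD, cut at about 4.2% in these data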;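 note: inhibition shows as a rise in luminescence from relieved DAX1 repression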
# Target sequence (P51843 207-470 limits assumed): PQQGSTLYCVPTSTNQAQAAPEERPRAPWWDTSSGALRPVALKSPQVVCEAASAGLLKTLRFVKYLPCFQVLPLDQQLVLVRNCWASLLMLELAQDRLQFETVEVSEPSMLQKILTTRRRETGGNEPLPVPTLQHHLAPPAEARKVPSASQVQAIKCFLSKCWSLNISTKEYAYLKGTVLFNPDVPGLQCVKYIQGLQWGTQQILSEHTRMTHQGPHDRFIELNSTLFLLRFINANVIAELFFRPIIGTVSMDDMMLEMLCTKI
# DAX1 inh-2: DAX1 (NR0B1) inhibition, primary screen. AID 652010. inhibition, % at 6.8 µM. actives 1.1% (n = 370,000). HEK293T StAR-luciferase reporter, SF-1/DAX-1 repression relief;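 active = inhibition above the mean over all tested compounds plus 3 SD, cut at about 3.6% in these data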;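 note: higher inhibition means more luminescence from relief of DAX-1 repression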
# hcDAF12 agonist: H. contortus DAF-12 activation, primary screen | activation, % at 6.8 µM | actives 1.4% (n = 370,000) | HEK293 hcDAF-12 lit1-tk-luc reporter, luminescence; 0% DMSO, 100% Δ7-dafachronic acid;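 active = activation above the mean of all tested compounds plus 3 SD, cut at about 5.5% in these data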
# Hits are given with their value; 0 = inactive; - = not tested or not shown. Hits are enriched below; roughly 4.8% of the tested compounds scored in any of these assays.
SMILES,SMARCA2 act,hgDAF12 agonist,ssDAF12 agonist,DAX1 inh-1,DAX1 inh-2,hcDAF12 agonist
O=C(Nc1nccs1)c1c(O)c2c(n(Cc3ccco3)c1=O)CCCC2,0,0,1.3,0,0,0
Cc1c(C(c2ccccc2Cl)c2c(O)c3ccccc3oc2=O)c(=O)n(-c2ccccc2)n1C (centres undefined),0,0,0,4.3,0,0
CCOC(=O)[C@]12Cc3ccccc3[C@H]1N(C(C)C)C(=O)c1ccccc12,0,0,0,-,4.5,0
CC(=O)Nc1ccc(C2CN(C)CC2C(=O)c2ccc(Cl)cc2)cc1 (centres undefined),0,0,0,0,4.2,0
O=C1C=C(N2CC2)c2ccccc2C1=O,0,0,0,0,0,0
COc1ccc2c(c1)CC1(CN2C)C(=O)NC(=O)N(c2ccc(F)cc2)C1=O (centres undefined),0,0,0,0,0,6.0
CC1OC(OC2C(O)CC(OC3C(O)CC(OC4CCC5(C)C(CCC6C5CCC5(C)C(C7=CC(=O)OC7)C(O)CC65O)C4)OC3C)OC2C)CC(O)C1O (centres undefined),0,0,0,0,16.4,0
CCn1c(O)c(/C=N/NC(=O)c2ccncc2)c(=O)[nH]c1=S,0,0,0,0,0,0
CC(C)Sc1nnc([C@@H](N)Cc2c[nH]c3ccccc23)o1,0,0,0,0,0,0
O=C(N/N=C/c1c(O)n(Cc2ccc(F)cc2)c(=O)[nH]c1=O)c1ccccc1,0,11,0,6.6,0,0
Cc1cc(C)c(-n2c(O)c(/C=N/NC(=O)c3ccncc3)c(=O)[nH]c2=O)c(C)c1,0,0,0,-,0,0
CC(=O)C1CCC2C3CCC4CC(O)CCC4(C)C3CCC12C (centres undefined),0,0,0,0,0,0
CC(Cc1ccccc1)NC(=O)NC(C)Cc1ccccc1 (centres undefined),0,13.0,0,0,0,0
COc1cccc2c1C(=O)c1c(O)c3c(c(O)c1C2=O)CC(O)(C(C)=NO)CC3OC1CC(N)C(O)C(C)O1 (centres undefined),0,0,1.9,0,0,0
O=C1NC(=O)C(=Cc2cccc(OCCOc3ccccc3)c2)C(=O)N1,0,11,0,0,0,0
CCc1ccc(-c2nn(Cc3ccccc3)cc2C=O)cc1,0,13,0,0,0,0
O=C(c1ccc(Br)cc1)C12CN3CN(CN(C3)C1)C2,0,0,0,0,0,0
CN1CC(C(=O)c2ccc(Cl)cc2)C(c2ccc(N(C)C)cc2)C1 (centres undefined),0,0,0,4.2,0,0
COC(=O)C(O)(c1ccc(NC(=O)Oc2ccccc2)cc1)C(F)(F)F (centres undefined),0,0,0,5.5,0,0
COC(=O)NC(=C(Cl)Cl)P(=O)(c1ccccc1)c1ccccc1,0,0,0,0,0,0
CC(C)(C)Cc1nnc(NC(=O)COc2ccc(Cl)cc2Cl)o1,-,0,0,-,-,0
C=CCCC[C@@H]1OC(=O)CNC(=O)C([C@@H](C)CC)NC(=O)[C@@H]2CCCN2C(=O)C([C@@H](C)CC)OC(=O)[C@H](Cc2ccccc2)N(C)C(=O)[C@H](C(C)C)NC(=O)C1(C)C (some centres undefined),0,0,0,-,0,0
C/C(=N\Nc1ccccc1)c1c(O)n(Cc2ccccc2)c(=O)[nH]c1=O,0,0,0,0,0,0
COc1ccc2c(c1)NP(=S)(c1ccccc1)N2C (centres undefined),0,0,0,5.3,4.5,0
Cc1cc(C=C2C(=O)N(C)C(=S)N(C)C2=O)c(C)n1C1CCCC1,0,0,0,0,0,0
SMILES,SMARCA2 act,hgDAF12 agonist,ssDAF12 agonist,DAX1 inh-1,DAX1 inh-2,hcDAF12 agonist
CSc1ncc(/C=C2/C(=O)NC(=O)N(c3ccc(C(C)C)cc3)C2=O)cn1,0,0,0,0,0,6.4
COC(=O)CSC1=NN1c1cc(C)nc(N)n1,0,0,0,4.7,0,0
O=c1[nH]c(=O)n(Cc2ccccc2)c(O)c1/C=C1\C=Nc2ccccc21,0,0,0,0,0,0
O=C(Nc1cccc(Cl)c1)c1c(O)c2c(n(Cc3ccco3)c1=O)CCCC2,0,0,0,-,0,0
CN1C(=O)N(C)C(=O)C2(Cc3c(ccc4ccccc34)N(C)C2)C1=O,0,0,0,0,0,0
O=c1[nH]c(=O)n(Cc2ccco2)c(O)c1C=NCCN1CCOCC1,0,0,0,0,0,0
Cc1c(C(c2ccc(F)cc2)c2c(O)c3ccccc3oc2=O)c(=O)n(-c2ccccc2)n1C (centres undefined),0,0,0,0,0,0
COc1cc2oc(=O)c(CC(=O)N3C[C@H]4C[C@@H](C3)c3cccc(=O)n3C4)c(C)c2cc1Cl,0,0,0,4.8,0,0
C=C(C)Cn1c(=O)n(CC2CS2)c2ccccc21 (centres undefined),0,0,0,0,0,0
CC(CCN1CC1)=NNC(=O)Nc1cccc2ccccc12,0,0,0,0,0,0
CC(C)(C)n1nnnc1C1CN=C(c2ccccc2)c2cc(Cl)ccc2N1 (centres undefined),0,0,0,-,0,0
O=C(CCn1nc(-c2ccc(Cl)cc2)ccc1=O)N1CCC2(CC1)OCCO2,0,0,0,0,0,0
CC[N+](C)(CC)CCCCOc1ccc2c(c1)C(=O)c1cc(OCCCC[N+](C)(CC)CC)ccc1-2,0,0,0,5.5,0,0
NC(=S)N/N=C/c1coc2ccccc2c1=O,0,0,1.2,0,0,0
Cc1cc(C)cc(NC(=O)CCNC(=O)N2C[C@H]3C[C@@H](C2)c2cccc(=O)n2C3)c1,0,0,0,4.3,0,0
CCCC1C(C#N)=C(N)Oc2c1c(=O)oc1ccccc21 (centres undefined),0,0,0,4.6,0,0
CC(C)C[C@H]1COc2cccc(N3CCN(C)CC3)c2S(=O)(=O)N1,0,0,0,-,4.2,0
COc1ccc(-n2nc(C(=O)NCC(=O)N3CCC4(CC3)OCCO4)c3ccccc3c2=O)cc1OC,0,0,0,0,0,0
CN1C(=O)NC(=O)/C(=C\C=C\c2ccccc2[N+](=O)[O-])C1=O,0,0,1.4,-,0,0
COc1ccc(-n2c(=O)[nH]c3ccccc3c2=O)c(OC)c1,0,0,0,0,0,0
O=Cc1cn(Cc2c(F)cccc2Cl)nc1-c1ccccc1,0,0,0,0,0,0
